Screening data: PubChem BioAssay, National Center for Advancing Translational Sciences (NCATS)
Pf growth 96h: Primary qHTS for delayed death inhibitors of the malarial parasite plastid, 96 hour incubation. Potency, µM (titrated, usually from 28.7 µM), actives largely listed as inhibitors. P. falciparum luciferase reporter growth, 96 h. AID 504834, 2011. 320,000 compounds, 6.9% hits
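P. falciparum expressing integrated firefly luciferase, in erythrocytes at 2% hematocrit, 0.05% parasitemia, incubated with compounds 96 h at 37 C, 5% CO2. Growth inhibition read as loss of luminescence; two-generation exposure targets delayed-death apicoplast inhibitors.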
Pf growth 48h: Primary qHTS for delayed death inhibitors of the malarial parasite plastid, 48 hour incubation. P. falciparum luciferase growth in erythrocytes, 48 h. Potency, µM (doses to about 28.7 µM), most hits filed as inhibitors. 310,000 compounds, 5.9% hits. AID 504832, 2011
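Luciferase-expressing parasites in RBCs, 2% Hct / 0.1% parasitemia final; RPMI 1640 + 0.5% Albumax; 37 C, 5% CO2, one generation; luminescence read-out, lower signal = inhibition.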
HCV inhibitor: qHTS Assay for Inhibitors of Hepatitis C Virus (HCV) | Potency, µM (top dose mostly 41.8 µM), usual class: inhibitors | Huh7.5.1 HCVcc-Cre infection, luciferase reporter, 44 h | 340,000 compounds, 3.4% hits
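Infectious HCV cell culture screen: compound-treated cells (1,000/well, pre-plated 4 h) are infected with HCVcc-Cre at roughly 0.5 moi and grown 44 h. Infection is quantified by luciferase signal after 15 min substrate incubation at room temperature.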
AMA1 RON2 block: qHTS for Inhibitors of AMA1-RON; Towards Development of Antimalarial Drug Lead: Primary Screen; Plasmodium falciparum AMA1 (3D7) - RON2 peptide interaction; AlphaScreen AMA1-biotinylated RON2 peptide binding; Potency, µM (titrated, usually from 58.2 µM), usual class: inhibitors; 360,000 compounds, 0.2% hits; note: nearly all actives have a fitted effect of over 45% in size
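AMA1 (3D7) with his tag at 25 nM final met compounds first, then biotinylated RON2 peptide at 25 nM; detection used donor plus acceptor beads, 10 µg/mL apiece, read by AlphaScreen after 30 min at room temperature.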
Large screens that a line does not name were inactive; ! = not active in a repeat. Most compounds without a hit are left out; they make up all but 11% or so of the library. Calls come from the whole dose curve; as a rule, active = well fitted curve in the direction sought with a large enough effect; inconclusive = small, poorly fitted or top-dose-only effect, or another doubt; inactive = no such curve, though single readings can be large; an effect the other way counts as inactive or inconclusive.

CCOC(=O)c1cnc(SCc2cccc3ccccc23)nc1N	Pf growth 96h 4.65µM, HCV inhibitor inconclusive (no result: Pf growth 48h)
Cc1cc(NCCCN2CCOCC2)n2ncc(-c3ccc(Cl)cc3)c2n1	HCV inhibitor 13µM
COc1ccc(CN2CCNC(=O)C2CC(=O)NCc2csc(C)n2)c(F)c1 (stereo unspecified)	none
Cc1c(CN(C)C)c2c(n1C)C(=O)c1ccc(Br)cc1-2	Pf growth 96h 11.7µM, Pf growth 48h inconclusive, HCV inhibitor inconclusive
COCCn1c(C)cc(/C=C(\C#N)C(=O)OCC(=O)Nc2ccc(S(N)(=O)=O)cc2)c1C	Pf growth 96h inconclusive, HCV inhibitor inconclusive
O=C(COc1ccccc1)N/N=C/c1ccc(O[C@@H]2O[C@H](CO)[C@@H](O)[C@H](O)[C@H]2O)cc1	none
OCCCNCc1ccc(N(c2ccccc2)c2ccccc2)cc1	Pf growth 96h 2.3µM, Pf growth 48h inconclusive, HCV inhibitor inconclusive
COc1ccc(-c2nnc3ccc(SCC(=O)Nc4nc5ccc(C)cc5s4)nn23)cc1OC	Pf growth 96h inconclusive, Pf growth 48h 13µM
C[C@H](CO)N1C[C@H](C)[C@@H](CN(C)C(=O)Nc2ccccc2)Oc2ccc(NC(=O)Nc3ccccc3)cc2C1=O	none (no result: Pf growth 96h, Pf growth 48h)
O=c1nc2ccccn2c2ccc(S(=O)(=O)N3CCCCC3)cc12	Pf growth 96h 6.6µM, Pf growth 48h 5.9µM
Cc1cc(C(=O)CCC(=O)NCc2ccccc2F)c(C)s1	none
CCCCCCNC(=O)c1cc(S(=O)(=O)N2CCc3ccccc32)ccc1F	Pf growth 96h inconclusive
Cc1ccc2nc(-c3ccc(NC(=O)Cc4cccs4)cc3)[nH]c2c1	Pf growth 96h 4.1µM, Pf growth 48h inconclusive, HCV inhibitor 11µM
Cc1noc(C)c1CSCC(=O)Nc1cc(S(=O)(=O)N2CCCCC2)ccc1OC(C)C	Pf growth 96h inconclusive, Pf growth 48h 13µM, HCV inhibitor inconclusive
O=C(Nc1nccs1)c1ccc(S(=O)(=O)NCc2cccs2)cc1	HCV inhibitor 10µM (no result: Pf growth 96h)
CCOc1ccc(CCNC(=O)c2cccc(S(=O)(=O)N3CC(C)OC(C)C3)c2)cc1OCC (stereo unspecified)	Pf growth 96h 10µM, Pf growth 48h 9.3µM, HCV inhibitor inconclusive
CCc1ccc(C2=NNC(=Nc3c(C)n(C)n(-c4ccccc4)c3=O)SC2)cc1	none
COc1ccccc1CC(=O)N1CCN(c2ccccc2)CC1	Pf growth 96h inconclusive
COc1ccc(C(c2nnnn2C(C)C)N2CCN(C(=O)c3ccco3)CC2)cc1 (stereo unspecified)	none
COc1ccc(NC(=O)c2cc(-c3cccnc3)nc3c(C)c(C)ccc23)c(OC)c1	Pf growth 96h 0.83µM, Pf growth 48h inconclusive, HCV inhibitor 13µM
Cc1ccc(CN2CCc3[nH]c(=S)[nH]c(=O)c3C2)cc1	none
COc1cc(S(=O)(=O)N2CCOCC2)ccc1NC(=O)COC(=O)c1cc(OC)c(OC)c(OC)c1	none (no result: Pf growth 96h, Pf growth 48h)
COc1ccc(NS(=O)(=O)c2ccc(NC(=S)NC(=O)c3ccc(Br)cc3)cc2)nn1	Pf growth 96h 12µM
O[C@H]1CN(CC2CCCCC2)[C@@H](c2ccc(Cl)cc2)C[C@@H]1n1cc(-c2ccc(F)cc2)nn1	none (no result: Pf growth 96h, Pf growth 48h, HCV inhibitor)
COc1ccccc1C#CC1=CC(=O)C[C@H](c2ccc(F)cc2)C1	none (no result: Pf growth 96h, Pf growth 48h, HCV inhibitor)
CC(=O)c1ccc(N2CCN(C(=O)c3cn(Cc4ccccc4)nc3-c3cccnc3)CC2)c(F)c1	Pf growth 96h 9.3µM, Pf growth 48h 13µM, HCV inhibitor inconclusive
CN(C)c1ccnc(N(Cc2ccccc2)Cc2ccccc2)c1C#N	Pf growth 48h inconclusive, HCV inhibitor inconclusive (no result: Pf growth 96h)
O=C(NCCCN1CCCC1)Nc1ccc(F)cc1	none
CCOc1ccc(/C=C2/Sc3ccc(C(=O)N4CCOCC4)cc3N(C)C2=O)cc1OC	Pf growth 48h 9.28µM, HCV inhibitor inconclusive
COc1ccc(C(C)=O)cc1CN1C(=O)NC2(CCCCCCC2)C1=O	HCV inhibitor inconclusive
O=C(CCC(=O)Nc1ccc(F)cc1)N/N=C/c1ccc(Br)cc1	Pf growth 96h 3.7µM
